In assay [1] the test system is T1, PIP5K2B.
T1 construct: gene PIP4K2B
To be noted: Compound Concentration (nM):1000.

The test system of assay [2] is T2, PIP5K2C.
T2 construct: gene PIP4K2C
To be noted: Compound Concentration (nM):1000.

Assay [3] has as its system T3, PKAC-alpha.
T3 construct: gene PRKACA
To be noted: Compound Concentration (nM):1000.

The subject of assay [4] is T4, PKAC-beta.
T4 construct: gene PRKACB
To be noted: Compound Concentration (nM):1000.

The subject of assay [5] is PKMYT1. As to conditions: Compound Concentration (nM):1000.
In assay [6] the test system is PKN1. As to conditions: Compound Concentration (nM):1000.
For assay [7], the system named is PKN2. To be noted: Compound Concentration (nM):1000.
For assay [8], the system named is PKNB(M.tuberculosis). As to conditions: 1 µM.
Assay [9] relates to PLK1. As to conditions: Compound Concentration (nM):1000.
Assay [10] concerns PLK2. As to conditions: Compound Concentration (nM):1000.
Assay [11] has as its system PLK3. To be noted: Compound Concentration (nM):1000.
Assay [12] deals with PLK4. As to conditions: Compound Concentration (nM):1000.
Assay [13] concerns PRKCD. To be noted: Compound Concentration (nM):1000.
The subject of assay [14] is PRKCE. As to conditions: Compound Concentration (nM):1000.
Assay [15] has as its system PRKCH. To be noted: Compound Concentration (nM):1000.
Assay [16] deals with PRKCI. As to conditions: Compound Concentration (nM):1000.
Assay [17] concerns PRKCQ. To be noted: Compound Concentration (nM):1000.
In assay [18] the test system is PRKD1. As to conditions: Compound Concentration (nM):1000.
The test system of assay [19] is PRKD2. To be noted: Compound Concentration (nM):1000.
Assay [20] relates to PRKD3. As to conditions: Compound Concentration (nM):1000.
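Also: KINOMEscan scanMAX binding as percent activity remaining versus control; lower means stronger binding.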

Regarding `Cl.O=C(Nc1ccc(Oc2ccc3[nH]c(NC(=O)c4ccccc4)nc3c2)cc1)Nc1cc(C(F)(F)F)ccc1F` [GW709042A], the “Percent Control” value in assay [1] is 100%; in [2] it was 97%; in assay [3], 100%; in assay [4], 100%; in assay [5], 100%; in assay [6] it was 100%. For the same compound, the “Percent Control” value came to 60% in assay [7]; 88% in assay [8]; 100% in [9]; 98% in assay [10]; 92% in [11]; 77% in [12]. Moreover, the “Percent Control” value in assay [13] was 87%; in assay [14], 100%; in assay [15], 100%; in assay [16], 90%; in [17], 100%; in assay [18], 100%. In addition, the figures for the “Percent Control” value in assay [19] and in assay [20] were 100% and 83%, respectively.

On to `COc1cc(C=NNc2ncnc3c2cnn3-c2ccccc2)ccc1O` [GW513184X], for which the “Percent Control” value is 59% in [1]; 1.4% in [2]; 100% in assay [3]; 100% in [4]; 100% in assay [5]; 81% in assay [6]. The “Percent Control” value was 100% in assay [7]; 86% in [8]; 100% in assay [9]; 37% in assay [10]; 71% in assay [11]; 77% in [12]. Further, the “Percent Control” value in [13] was 100%; in [14], 88%; in assay [15] it was 100%; in assay [16] it was 100%; in assay [17], 86%; in assay [18], 100%. For the same compound, the “Percent Control” value in assay [19] and in assay [20] was 100% in each case.

`CCS(=O)(=O)c1ccc(OC)c(Nc2ncc(-c3cccc(OC)c3)o2)c1` [GW580509X]: the “Percent Control” value in [1] was 91%; in assay [2], 11%; in assay [3] it was 100%; in [4], 100%; in assay [5] it was 100%; in [6] it was 100%. For the same compound, the “Percent Control” value in assay [7] is 100%; in assay [8], 100%; in assay [9] it was 92%; in assay [10], 86%; in assay [11] it was 94%; in [12], 50%. Besides, the “Percent Control” value in assay [13] was 100%; in [14] it was 62%; in assay [15], 100%; in assay [16], 100%; in [17], 100%; in [18], 100%. The “Percent Control” value in assay [19] and in assay [20] was 100% in each case.

Regarding `Cl.c1ccc(Cc2nc3ccc(Nc4ncnc5ccccc45)cc3[nH]2)cc1` [GR269666A], the “Percent Control” value was 100% in [1]; 71% in assay [2]; 100% in [3]; 100% in assay [4]; 100% in assay [5]; 92% in assay [6]. Further, the “Percent Control” value in assay [7] is given as 100%; in assay [8], 100%; in [9] it was 80%; in assay [10], 100%; in [11], 100%; in [12], 100%. The “Percent Control” value is 100% in assay [13]; 78% in [14]; 100% in [15]; 100% in [16]; 88% in assay [17]; 100% in [18]. Besides, the “Percent Control” value in assay [19] and in assay [20] was 100% each time.

Consider `COc1ccc2[nH]c3c4[nH]c5ccc(OC)cc5c4c4c(c3c2c1)C(=O)NC4=O` [GW296115X], for which the “Percent Control” value in [1] was 100%; in assay [2], 28%; in [3], 87%; in assay [4] it was 89%; in assay [5] it was 97%; in [6] it was 42%. In addition, the “Percent Control” value in [7] is recorded as 52%; in assay [8], 67%; in assay [9] it was 90%; in assay [10], 95%; in assay [11] it was 88%; in [12], 1.4%. Further, the “Percent Control” value in [13] was 93%; in assay [14], 75%; in [15], 35%; in [16], 63%; in assay [17], 44%; in assay [18] it was 68%. Further, the “Percent Control” value in assay [19] is 62%; in assay [20], 75%.

Regarding `COc1ccc2c(-c3ccnc(Nc4cccc(OC(F)(F)F)c4)n3)cnn2n1` [GW810372X], the “Percent Control” value in assay [1] is 100%; in assay [2] it was 32%; in assay [3] it was 100%; in assay [4], 100%; in assay [5] it was 100%; in assay [6], 100%. Also, the “Percent Control” value in assay [7] was 76%; in assay [8] it was 82%; in assay [9], 91%; in [10], 100%; in [11], 83%; in assay [12], 100%. In addition, the “Percent Control” value in assay [13] was 99%; in assay [14] it was 100%; in assay [15], 94%; in assay [16], 100%; in assay [17] it was 100%; in [18], 100%. Besides, the “Percent Control” value in assay [19] and in assay [20] was 100% each time.

With `COc1cc(C)c(N(C)C(=O)CN(C)C)cc1Nc1nc(Nc2cccc(F)c2C(N)=O)c2cc[nH]c2n1` [GSK2219385], the “Percent Control” value was 100% in assay [1]; 92% in [2]; 100% in [3]; 100% in assay [4]; 78% in assay [5]; 89% in assay [6]. The “Percent Control” value worked out at 88% in assay [7]; 63% in [8]; 81% in assay [9]; 100% in [10]; 94% in assay [11]; 84% in assay [12]. Further, the “Percent Control” value was 100% in assay [13]; 100% in [14]; 100% in assay [15]; 82% in assay [16]; 92% in assay [17]; 100% in assay [18]. Further, the “Percent Control” value in assay [19] is 89%; in assay [20], 88%.

`NS(=O)(=O)c1ccc(N/N=C2\C(=O)Nc3ccc(Cl)cc32)cc1` [GW280670X]: the “Percent Control” value is 98% in [1]; 81% in assay [2]; 100% in assay [3]; 100% in [4]; 100% in assay [5]; 100% in [6]. The “Percent Control” value is recorded as 97% in [7]; 100% in assay [8]; 100% in assay [9]; 100% in [10]; 95% in assay [11]; 89% in [12]. The “Percent Control” value in assay [13] was 99%; in assay [14] it was 100%; in assay [15], 100%; in assay [16] it was 100%; in assay [17], 100%; in [18] it was 100%. Besides, the “Percent Control” value in [19] and in assay [20] was 100% throughout.

In the case of `COC(=O)Nc1nc2ccc(Oc3ccc(NC(=O)Nc4cc(C(F)(F)F)ccc4F)cc3)cc2s1.Cl` [GW693917A], the “Percent Control” value in assay [1] was 100%; in [2], 96%; in assay [3], 100%; in assay [4], 95%; in assay [5], 95%; in [6], 82%. Moreover, the “Percent Control” value in assay [7] is listed as 57%; in assay [8] it was 70%; in [9], 67%; in assay [10] it was 96%; in assay [11], 100%; in [12], 66%. Further, the “Percent Control” value in assay [13] was 100%; in assay [14] it was 100%; in assay [15], 100%; in [16], 91%; in assay [17], 62%; in [18], 100%. Also, the figures for the “Percent Control” value in [19] and in assay [20] were 100% and 86%, respectively.

`Cc1cc(O)cc(C)c1/C=C/c1cncc(C(N)=O)c1` [GW435821X]: the “Percent Control” value in assay [1] is 100%; in assay [2], 84%; in assay [3] it was 100%; in assay [4] it was 100%; in [5] it was 74%; in assay [6] it was 100%. Also, the “Percent Control” value in [7] amounted to 65%; in [8], 99%; in [9], 100%; in assay [10] it was 93%; in [11] it was 90%; in assay [12], 85%. Moreover, the “Percent Control” value in [13] was 87%; in assay [14], 93%; in assay [15], 100%; in assay [16], 100%; in [17], 90%; in assay [18], 100%. Moreover, the entries for the “Percent Control” value in [19] and in assay [20] were 100% and 79%, respectively.
